Measurements from PubChem BioAssay.

Legend:
[1] = tested on: Botulinum neurotoxin type F light chain protease (Clostridium botulinum); test: Botulinum neurotoxin type F light chain protease inhibition, multiplex microsphere flow cytometry, validation set (AID 588459); settings: multiplex microsphere protease substrate cleavage assay, at 10 µM, stronger effect = higher value
[2] = biological target: Botulinum neurotoxin type A (Clostridium botulinum) (UniProt P0DPI0); test: BoNT/A light chain protease inhibitors, biochemical, multiplex microsphere flow cytometry, validation set (AID 588460); settings: at 10 µM, stronger effect = higher value
[3] = biological target: Lethal factor (Bacillus anthracis) (UniProt P15917); test: Lethal factor protease inhibitors, Bacillus anthracis, multiplex microsphere cleavage assay, validation set (AID 588461); settings: flow cytometry, at 10 µM, stronger effect = higher value

Measured: inhibition

Botulinum neurotoxin type A (Clostridium botulinum), sequence (P0DPI0 whole entry, looked up): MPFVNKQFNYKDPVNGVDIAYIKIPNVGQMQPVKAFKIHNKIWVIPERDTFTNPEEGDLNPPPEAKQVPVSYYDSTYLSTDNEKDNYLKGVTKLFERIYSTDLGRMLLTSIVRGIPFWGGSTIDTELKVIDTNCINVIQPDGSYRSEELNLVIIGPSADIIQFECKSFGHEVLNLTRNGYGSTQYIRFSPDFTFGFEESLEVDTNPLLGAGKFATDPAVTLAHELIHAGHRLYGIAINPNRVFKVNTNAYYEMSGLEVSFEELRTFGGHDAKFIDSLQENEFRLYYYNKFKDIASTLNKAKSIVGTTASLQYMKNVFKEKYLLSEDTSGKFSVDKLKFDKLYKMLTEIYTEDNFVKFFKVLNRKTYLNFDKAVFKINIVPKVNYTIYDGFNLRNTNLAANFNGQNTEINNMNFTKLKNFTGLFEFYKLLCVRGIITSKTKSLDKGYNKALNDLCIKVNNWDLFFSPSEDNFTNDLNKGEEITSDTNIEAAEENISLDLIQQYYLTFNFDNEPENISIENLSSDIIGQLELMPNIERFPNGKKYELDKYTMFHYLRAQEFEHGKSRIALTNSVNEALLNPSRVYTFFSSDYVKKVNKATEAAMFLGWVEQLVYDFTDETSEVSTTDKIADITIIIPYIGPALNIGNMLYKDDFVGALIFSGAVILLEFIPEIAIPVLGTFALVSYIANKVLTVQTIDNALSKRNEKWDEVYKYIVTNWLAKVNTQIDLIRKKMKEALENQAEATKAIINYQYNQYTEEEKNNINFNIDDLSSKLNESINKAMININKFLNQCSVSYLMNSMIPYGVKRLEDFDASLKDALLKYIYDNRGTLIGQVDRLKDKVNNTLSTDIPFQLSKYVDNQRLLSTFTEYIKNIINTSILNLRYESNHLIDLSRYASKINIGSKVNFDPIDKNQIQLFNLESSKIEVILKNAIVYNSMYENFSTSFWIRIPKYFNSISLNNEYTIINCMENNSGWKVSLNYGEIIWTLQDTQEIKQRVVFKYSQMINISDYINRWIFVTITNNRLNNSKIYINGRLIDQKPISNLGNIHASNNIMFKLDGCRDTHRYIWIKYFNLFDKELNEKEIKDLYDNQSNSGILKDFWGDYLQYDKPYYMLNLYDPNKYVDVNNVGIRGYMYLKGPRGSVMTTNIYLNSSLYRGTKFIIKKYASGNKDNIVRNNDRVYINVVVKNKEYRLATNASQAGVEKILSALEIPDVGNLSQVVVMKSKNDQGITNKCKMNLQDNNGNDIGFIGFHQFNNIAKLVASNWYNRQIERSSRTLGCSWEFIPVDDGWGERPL
Lethal factor (Bacillus anthracis), sequence (P15917 whole entry, looked up): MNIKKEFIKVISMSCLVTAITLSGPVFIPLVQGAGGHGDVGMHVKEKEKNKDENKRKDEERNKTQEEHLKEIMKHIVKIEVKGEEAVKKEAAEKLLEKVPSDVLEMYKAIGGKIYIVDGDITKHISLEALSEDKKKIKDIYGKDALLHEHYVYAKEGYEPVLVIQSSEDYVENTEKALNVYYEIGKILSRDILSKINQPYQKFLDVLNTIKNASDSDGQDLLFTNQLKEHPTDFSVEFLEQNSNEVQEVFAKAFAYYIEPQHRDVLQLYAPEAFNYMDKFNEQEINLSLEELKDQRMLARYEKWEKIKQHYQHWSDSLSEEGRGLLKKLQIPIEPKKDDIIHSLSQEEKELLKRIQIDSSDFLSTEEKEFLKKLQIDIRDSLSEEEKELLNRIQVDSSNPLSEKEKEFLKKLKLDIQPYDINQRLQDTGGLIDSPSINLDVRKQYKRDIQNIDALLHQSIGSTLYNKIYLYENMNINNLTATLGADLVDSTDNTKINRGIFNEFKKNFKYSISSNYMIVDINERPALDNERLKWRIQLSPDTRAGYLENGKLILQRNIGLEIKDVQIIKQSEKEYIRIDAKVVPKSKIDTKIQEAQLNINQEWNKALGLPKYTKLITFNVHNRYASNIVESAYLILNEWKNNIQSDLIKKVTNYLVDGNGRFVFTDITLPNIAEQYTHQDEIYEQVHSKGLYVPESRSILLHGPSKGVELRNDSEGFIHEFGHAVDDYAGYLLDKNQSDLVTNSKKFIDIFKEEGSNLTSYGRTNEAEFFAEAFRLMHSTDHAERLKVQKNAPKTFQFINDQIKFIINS

CC(=O)c1ccc(CCCCCCCCCC(=O)O)s1
inactive: [1] 1.9% | [2] 0.3% | [3] -1%

CCOC(=O)C1(Cc2cccc(Cl)c2)CCCN(C2CCN(C(C)=O)CC2)C1 (stereo not drawn)
inactive: [1] 9.1% | [2] 0.7% | [3] -5.1%

COc1ccc(C2C3C(C)=NN=C3CC(C)(O)C2C(C)=O)cc1 (stereo not drawn)
inactive: [1] -2% | [2] -0.6% | [3] 4%

CC1CCc2cc(F)cc3c(=O)c(C(=O)O)cn1c23 (stereo not drawn)
inactive: [1] 3.2% | [2] 1.8% | [3] 3.5%

CCCC1O[C@@H]2C[C@H]3[C@@H]4CCC5=CC(=O)C=C[C@]5(C)[C@H]4[C@@H](O)C[C@]3(C)[C@]2(C(=O)CO)O1 (stereo partly drawn)
inactive: [1] 6.3% | [2] 3.4% | [3] 3.4%

COc1ccc2nc(NC(=O)Nc3ccccc3)sc2c1
inactive: [1] -3.1% | [2] -2.6% | [3] -2.7%

COc1cc(C2C(C(C)=O)=C(O)C(=O)N2c2ccc(C)cc2)ccc1O (stereo not drawn)
inactive: [1] -1.4% | [2] 0.2% | [3] 0%

CNCCc1ccccn1
inactive: [1] 1.1% | [2] 1.1% | [3] -8.2%

C=CCc1cccc2cc(C(=O)Nc3ccc(CC(=O)O)cc3)c(=O)oc12
inactive: [1] 1.3% | [2] -0.1% | [3] 0.8%

O=C(Nc1ccc(C(=O)NC2CCCCC2)cc1)c1cccnc1
inactive: [1] 0.1% | [2] -1.5% | [3] -12.6%

C#C[C@]1(O)CC[C@H]2[C@@H]3CCc4cc(O)ccc4[C@H]3CC[C@@]21C
inactive: [1] -3.8% | [2] -2.8% | [3] 6.8%

C[C@H]([C@@H](N)C(=O)N[C@@H](C(=O)O)[C@@H]1O[C@H](n2ccc(=O)[nH]c2=O)[C@@H](O)[C@H]1O)[C@@H](O)c1ccc(O)cn1
inactive: [1] 0.3% | [2] -1% | [3] -3.6%

O=C(NC(=S)Nc1nc(-c2ccccc2)cs1)c1ccco1
inactive: [1] 4.3% | [2] -0.2% | [3] -0.3%

O=C(c1ccccc1F)c1cc2c(cc1[N+](=O)[O-])OCCO2
inactive: [1] 5.4% | [2] -0.4% | [3] 3.6%

O=C(O)CCCc1ccccc1
inactive: [1] -3.3% | [2] -2.3% | [3] -6.6%

COc1cccc2c1OCC1COc3c(c(=O)n(C)c(=O)n3C)C21 (stereo not drawn)
inactive: [1] 1.5% | [2] 0.5% | [3] 0.2%

CCC(C)NCCOc1ccc(C(C)(C)c2ccccc2)cc1 (stereo not drawn)
inactive: [1] -2% | [2] 0.7% | [3] -12.8%

Cc1c(O)c(=O)ccn1C
inactive: [1] 3.3% | [2] -1% | [3] 0.9%

CCCCCC(O)c1cccc(OCc2ccc3ccccc3n2)c1 (stereo not drawn)
inactive: [1] 0.9% | [2] 0.6% | [3] -0.8%

Cc1cc(OCC(=O)C(C)(C)C)c2c(C)c(C)c(=O)oc2c1
inactive: [1] -1.4% | [2] 0.5% | [3] 0.7%

O=C(/C=C/c1ccccc1)NCC1(c2ccccc2)CCOCC1
inactive: [1] -1.5% | [2] 0.4% | [3] 3%

COc1cc2c(cc1OC)C(c1ccc(-c3cc(Cl)ccc3Cl)o1)=NCC2
inactive: [1] 0.4% | [2] 0.7% | [3] -4.2%

CC(=O)OCC#CCSc1nc2ccccc2n1C
inactive: [1] 0.7% | [2] -0.6% | [3] -1.5%

CCOC(=O)c1cnc2ccc(C(=O)OC)cc2c1Nc1ccc2c(c1)OCCO2
inactive: [1] -0.5% | [2] 0.1% | [3] -1.2%

CC1(C)Cc2nc3oc4c(NCc5ccccc5)ncnc4c3cc2CO1
inactive: [1] 0.7% | [2] 0.2% | [3] 2.2%

COc1ccc2[nH]c(=O)c3c(c2c1)OC(C)(C)C=C3
inactive: [1] 1.1% | [2] 0.3% | [3] -4.6%

O=C1[C@@H]2CSCN2C(=O)CN1Cc1ccc(F)cc1
inactive: [1] 1.2% | [2] 0.7% | [3] 3.4%

c1cnc(N2CCN(Cc3ccc4c(c3)OCO4)CC2)nc1
inactive: [1] -2.3% | [2] -1.4% | [3] -5.5%

CC(C)NC[C@@H](O)c1ccc(O)c(O)c1
inactive: [1] -3.7% | [2] -0.5% | [3] -6.8%

OC(CCN1CCCCC1)(c1ccccc1)c1ccccc1
inactive: [1] 0.9% | [2] 0.5% | [3] -0.2%

CCOC(=O)NN1C(=O)c2ccccc2NC1c1ccc(OC)c(OC)c1 (stereo not drawn)
inactive: [1] 1.5% | [2] -0.6% | [3] -2%
